# V-ATPase pH: regulators of yeast V-ATPase proton pumping, primary screen, pHLuorin cytosolic pH fluorescence. hit rate 0.37% among 350,000. response, % at 10 µM. S. cerevisiae. AID 504577, 2011; in the data active = response mostly above about 7.3%, no sharp cut-off; inactive = mostly below about 5.4%; also: actives read high
# TIM10 inh: growth inhibitors of isogenic TIM10 control yeast, primary screen, counter-screen for tim10-1 yeast inhibitor project, luminescence, uHTS | AID 463195, 2010 | hit rate 1.4% among 330,000 | S. cerevisiae TIM10 strain growth, BacTiter-Glo luminescence, 24 h | inhibition, % at 10 µM;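 active = inhibition of 40% or more at the single tested concentration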;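 also: wild-type TIM10 isogenic control strain grown at permissive 25 °C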
# tim23-1 inh: growth inhibitors of tim23-1 mutant yeast, primary screen, luminescence, uHTS. hit rate 1.3% among 330,000. S. cerevisiae tim23-1 growth, BacTiter-Glo luminescence, 24 h. inhibition, % at 20 µM;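 active = growth inhibition of the mutant yeast at or above 50%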;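 also: temperature-sensitive mutant grown at 25 °C; plate controls were DMSO-treated mutant yeast for no effect and medium wells lacking yeast for full effect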
# tim10-1 inh: growth inhibitors of tim10-1 mutant yeast, primary screen, luminescence, uHTS. S. cerevisiae tim10-1 ts strain growth, BacTiter-Glo, 24 h. inhibition, % at 20 µM. hit rate 2.2% among 330,000. AID 463190, 2010;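 active = inhibition of at least 40%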;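 also: mutant grown at 25 °C; 0% = DMSO wells with yeast and 100% = wells holding no yeast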
# NALP1 inh: NALP1 inflammasome inhibitors in reconstituted yeast, colorimetric, S. cerevisiae, triplicate retest. inhibition, % at 10 µM. S. cerevisiae NALP1/ASC/caspase-1 growth, X-gal OD620, 72 h. hit rate 0.61% among 280,000; in the data active = inhibition mostly above about 24%, no sharp cut-off; inactive = mostly below about 32%
# NLRP3 yeast inh: NALP3 inflammasome inhibitors in reconstituted yeast, primary screen, luminescence, uHTS; AID 2825, 2010; inhibition, % at 10 µM; Yeast reconstituted NLRP3/ASC/caspase-1, beta-gal luminescence, 24 h; hit rate 0.39% among 330,000;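 active = inhibition of 50% or more; inactive = inhibition below 50%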;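 also: plate controls were induced DMSO wells for no effect and uninduced yeast grown without galactose for full effect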
# tim10-1 conf: growth inhibitors of tim10-1 mutant yeast, confirmation, single concentration, luminescence, S. cerevisiae; inhibition, % at 20 µM; shares compounds with tim10-1 inh; hit rate 56% among 7,400; S. cerevisiae tim10-1 ts strain growth, BacTiter-Glo, 24 h;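 active = inhibition of yeast growth at or above a set limit in either of two repeat tests at 20 µM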;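 also: tim10-1 mutant grown at permissive 25 °C to find synthetic lethal compounds; 0% = DMSO yeast wells and 100% = medium wells without yeast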
# * marks the source's active call; other numbers are inactive results; nt = no result shown. This is a sample that favours compounds with a hit; in the whole collection about 4.2% have one here.
SMILES,V-ATPase pH,TIM10 inh,tim23-1 inh,tim10-1 inh,NALP1 inh,NLRP3 yeast inh,tim10-1 conf
CCOC(=O)c1sc(NC(=S)NC(=O)C2CCCC2)cc1C,-2,20,17,11,13,14,nt
Nc1nnc(Sc2ccc(Cl)cc2[N+](=O)[O-])s1,9,3,-2,15,17,21,nt
CCC(C)(C(=O)NC1CCCC1)N(Cc1cccs1)C(C)=O (centres undefined),2,17,7,13,15,-1,nt
Cc1cc(C)cc(NC(=O)c2ccc(Cn3nc(C)c(Cl)c3C)o2)c1,4,36,35,41*,-98,16,30*
Cc1ccc(C(=O)Nc2sc3c(c2C(=O)O)CCCCC3)o1,-1,23,46,41*,14,-7,35*
CC(C)OC(=O)c1ccc2nc3ccccc3nc2c1,3,2,20,41*,28,31,11
Cn1c(-c2ccccc2)cc2ccccc21,2,0,3,-1,11,11,nt
CCc1ccc(NC(=O)N(Cc2ccco2)C(C)c2cccs2)cc1 (centres undefined),-2,21,30,42*,8,-4,33*
COCCCNC(=S)N1CCN(c2nc(-c3ccccc3)cs2)CC1,-3,6,36,40*,-3,24,13
Cc1ccc(SCCNC(=S)Nc2cc(C)ccc2C)cc1,1,32,14,43*,10,22,12
Cc1ccccc1OCCCC(=O)Nc1nccs1,4,-13,16,-7,-6,13,nt
O=C(O)c1ccc2c(c1)C(=O)N(CCc1c[nH]c3ccccc13)C2=O,-2,11,8,98*,-5,9,-11
CCOC(=O)/C=c1\s/c(=C\c2sccc2C)c(=O)n1CC(=O)NCc1ccc(C)cc1,nt,0,17,10,-8,17,nt
COc1ccc(-c2nc(-c3cccs3)c(-c3cccs3)[nH]2)cc1OC,-1,36,7,50*,-14,-55,36*
CC1(c2ccc(OC(F)F)cc2)NC(=O)N(/N=C/c2c(O)ccc3ccccc23)C1=O (centres undefined),2,22,47,42*,16,6,27
Cc1nn(CCCC(=O)Nc2cc(Oc3ccc(F)cc3)cc([N+](=O)[O-])c2)c(C)c1[N+](=O)[O-],3,16,32,41*,26,11,22
CC1CC(C)CN(C(=O)/C(=C\c2ccccc2)c2ccccc2)C1 (centres undefined),-2,29,32,26,19,-10,nt
CCCc1[nH]n(-c2ccc(F)cc2)c(=O)c1C=Nc1ccc(C)cc1,2,-15,7,19,30,13,nt
Cc1ccc2cc(C)c3nnc(SCC(=O)c4cccs4)n3c2c1C,3,16,38,40*,16,-4,15
O=C(CC(C(=O)O)c1cccc(Br)c1)c1ccc(Cl)cc1 (centres undefined),3,10,1,-4,0,11,nt
CCn1c(/C=C/c2ccccc2)nc2ccccc2c1=O,-3,9,-10,7,-5,25,nt
O=S(=O)(c1ccc2c(c1)OCCO2)N1CCC(n2nnc3cc(F)ccc32)CC1,7,35,34,42*,40,22,30
O=C(CSc1ccccc1C(=O)NCc1ccccc1)NC12CC3CC(CC(C3)C1)C2,1,35,34,40*,25,3,32*
CCc1ccc(NC(=O)c2cc(C)on2)cc1,-4,9,17,10,11,13,nt
Cc1cccc(Nc2nnc(SCC3CCCCO3)s2)c1C (centres undefined),1,9,39,48*,36,13,33*
SMILES,V-ATPase pH,TIM10 inh,tim23-1 inh,tim10-1 inh,NALP1 inh,NLRP3 yeast inh,tim10-1 conf
Cc1ccc(NC(=O)CN(c2ccc(Cl)cc2)S(=O)(=O)c2cc([N+](=O)[O-])ccc2Cl)c(C)c1,4,4,34,44*,21,18,23
CC(=O)NCCc1nc2ccccc2n1Cc1cc(C)ccc1C,3,11,19,3,nt,3,nt
FC(F)(F)c1cnc(Sc2nc3nccc(-c4ccc(Cl)cc4)n3n2)c(Cl)c1,5,37,36,41*,-3,24,3
COc1cccc(-c2cc(C(=O)N3CC4(C)CC3CC(C)(C)C4)no2)c1 (centres undefined),-6,26,44,33,-31,-3,nt
O=C(NCCCc1ccccc1)c1cc([N+](=O)[O-])ccc1Cl,-3,10,31,41*,9,-16,16
Oc1ccccc1CNc1ccc(OC(F)(F)F)cc1,2,33,33,42*,8,7,27
CC(=O)Nc1ccc(NC(=O)C(C)Oc2ccc(Cl)cc2Cl)cc1 (centres undefined),0,30,40,37,-1,2,nt
COc1ccc(/C=C/C(=O)NC2CCN(Cc3ccccc3)CC2)cc1OC,3,4,-2,-3,22,14,nt
CCCn1c(SCC(N)=O)nc2c(c1=O)C1(CCCC1)Cc1ccccc1-2,-2,20,23,21,-8,3,nt
CCCc1cc(=O)oc2c(C)c(OCC(=O)Nc3ccc(CN4CCOCC4)cc3)ccc12,-2,39,11,40*,23,17,33*
CCOc1cc(/C=C2/C(=O)N(c3ccccc3)N=C2C)ccc1OC(=O)c1ccco1,-5,25,14,40*,-4,12,26
Cc1oc2c(C)c3oc(=O)c(CCC(=O)NCCN4CCOCC4)c(C)c3cc2c1C,0,8,21,9,3,10,nt
CC1(C)C2CCC(CN)C1C2 (centres undefined),3,nt,nt,nt,nt,nt,nt
CCCCOC(=O)c1ccc(NC(=O)COC(=O)CSc2nc(C)cc(C)n2)cc1,0,0,32,46*,22,3,30
Cc1ccc(OCC(=O)NNC(=S)NC(=O)C2CCCCC2)c(C)c1,6,-22,32,47*,2,39,-11
Cc1ccc2[nH]c3c(N4CCN(Cc5ccc6c(c5)OCO6)CC4)ncnc3c2c1,nt,nt,nt,nt,5,nt,nt
Fc1ccc(NC(=S)Nc2ccccc2N2CCOCC2)cc1Cl,-4,9,32,44*,-7,6,39*
N/C(=N\OC(=O)CCC1CCCC1)c1ccccc1,-3,35,46,52*,13,12,44*
COc1cccc(-c2csc(N3CCN(C(=S)Nc4ccccc4Cl)CC3)n2)c1,8,29,25,44*,-8,23,34*

# Bioassay records (PubChem BioAssay)
